# Measured values taken from the supplement of paper PMC12340641.
# Whole data set: some 1,000 compounds, median “relative growth in counter assay (no AraC = 100%, AraC + DMSO = 0%)” near -1.1, cut for the highest 2% near 20. What follows is part of a selection rich in the highest values, with near analogues and random picks from the rest.
# System: HEK293FT dCK*-only
# Test: relative growth in counter assay (no AraC = 100%, AraC + DMSO = 0%); higher = more growth rescue independent of IKZF1
# Details: compound concentration: 5 uM; AraC concentration: 0.3 uM; overnight pretreatment + 4 days AraC
# Description: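 Growth recovery screen of the molecular-glue-like (Specs) library. HEK293FT cells expressing a dCK*-IKZF1 fusion (primary) or dCK* alone (counter) were pretreated overnight with compound at 5 uM, then given 0.3 uM AraC for 4 days. Hoechst nuclei were counted by imaging. Primary: normalised to pomalidomide (100%) and DMSO (0%), mean of 2 replicates. Counter: normalised to no-AraC (100%) and AraC+DMSO (0%), single replicate.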
row,Compound,relative growth in counter assay [%]
1,O=C(Nc1ccc(S(=O)(=O)Nc2ncccn2)cc1)c1ccccc1Br,-0.83
2,COCC(C)NC(=O)CN1CCC(c2cccc(Nc3nc(C)c(C)s3)n2)CC1 (stereo not drawn),25.6
3,Cc1nc(Nc2cccc(C3CN(CC(=O)N4CCC(C)CC4)CCO3)n2)sc1C (stereo not drawn),7.05
4,O=C(Nc1ccc(S(=O)(=O)Nc2ccccn2)cc1)c1cc2ccccc2o1,-2.82
5,Cc1cnc(Nc2cccc(C3CCN(CC(=O)N(C)C4CCCCC4)CC3)n2)s1,-15.6
6,COc1ccc(N2C(=O)c3ccc(Oc4ccccc4)cc3C2=O)cc1,-22.4
7,CCOCC(=O)Nc1ccc(S(=O)(=O)Nc2ncccn2)cc1,-2.18
8,Cc1csc(Nc2cccc(C3CN(C(=O)CCc4nc(C)no4)CCO3)n2)n1 (stereo not drawn),4.72
9,Cc1cnc(Nc2cccc(C3CN(C(=O)CCOc4cccc(F)c4)CCO3)n2)s1 (stereo not drawn),19.7
10,Cc1cc(C)nc(NS(=O)(=O)c2ccc(NC(=O)CSc3nccn3C)cc2)n1,2.1
11,O=S(=O)(Nc1ncccn1)c1ccc(-n2cnnn2)cc1,-1.47
12,Cc1cnc(Nc2cccc(C3CCN(C(=O)C4(NC(=O)C(C)C)CCCCC4)CC3)n2)s1,-24.4
13,CS(=O)(=O)Nc1ccc(S(=O)(=O)Nc2ncccn2)cc1,3.46
14,Cc1cnc(Nc2cccc(C(CO)C3CCN(C(=O)c4cccc(Cl)c4F)CC3)n2)s1 (stereo not drawn),-1.22
15,CC(=O)Nc1ccc(-c2csc(Nc3cccc(C)n3)n2)cc1,5.34
16,Cc1cc(C)cc(OCC(=O)Nc2ccc(S(=O)(=O)Nc3cc(C)nc(C)n3)cc2)c1,7.68
17,Cc1ccccc1N1C(=O)c2ccc(Oc3ccc(N)cc3)cc2C1=O,12.7
18,CCC(C)C(=O)Nc1ccc(S(=O)(=O)Nc2nccc(C)n2)cc1 (stereo not drawn),-7.22
19,Cc1cccc(N2CC(C(=O)Nc3ccc(S(=O)(=O)Nc4ncccn4)cc3)CC2=O)c1C (stereo not drawn),2.21
20,Cc1nc(Nc2cccc(C3CCCN3C(=O)c3cc4ccc(F)cc4[nH]3)n2)sc1C (stereo not drawn),9.01
21,O=C(NCc1cnc(Nc2cccc(C3CCN(C(=O)C4CCCCC4)CC3)n2)s1)c1cccc(F)c1,-9.34
22,Cc1csc(Nc2cccc(C3CN(C(=O)CCCc4ccc(F)cc4)CCO3)n2)n1 (stereo not drawn),36.2
23,CC(C)CC(C(=O)Nc1ccc(S(=O)(=O)Nc2ccccn2)cc1)N1C(=O)c2ccccc2C1=O (stereo not drawn),0.21
24,O=C(CC(c1ccccc1)c1ccccc1)Nc1ccc(S(=O)(=O)Nc2ncccn2)cc1,-1.59
25,O=C1CCCC/C1=C/Nc1ccc(S(=O)(=O)Nc2cnc3ccccc3n2)cc1,-1.17

row,Compound,relative growth in counter assay [%]
1,Cc1ccc(Nc2nc(-c3sc(NC(=O)c4ccccc4)nc3C)cs2)nc1,74.3
2,Cc1cc(C)nc(SCC(=O)Nc2ccc(S(=O)(=O)Nc3ncccn3)cc2)n1,19.9
3,CCCCc1cnc(Nc2cccc(C3CCN(C(=O)C4(C)CCCN4C(=O)OC(C)(C)C)CC3)n2)s1 (stereo not drawn),5.27
4,Cc1cnc(Nc2cccc(C3CN(C(=O)COc4ccccc4)CCO3)n2)s1 (stereo not drawn),-9.61
5,Cc1cnc(Nc2cccc(C3CN(C(=O)C4CC4c4ccc(Cl)cc4)CCO3)n2)s1 (stereo not drawn),28.7
6,CC(C)c1ccc(OCC(=O)Nc2ccc(S(=O)(=O)Nc3ccccn3)cc2)cc1,4.55
7,CCCc1cnc(Nc2cccc(C3CCN(C(=O)C4CCCCN4CC(=O)O)CC3)n2)s1 (stereo not drawn),-19.3
8,Cc1csc(Nc2cccc(C3CCCN3C(=O)c3cn4cc(Cl)ccc4n3)n2)n1 (stereo not drawn),22.3
9,O=C1CCC(N2C(=O)c3cc(F)c(N4CCN(CCC5CCNCC5)CC4)cc3C2=O)C(=O)N1 (stereo not drawn),1.21
10,O=C(CSc1nnc2c(n1)[nH]c1ccc(Cl)cc12)Nc1ccc(Cl)cc1,3.64
11,CNC(=O)C(c1cccc(Nc2ncc(C)s2)n1)C1CCN(C(=O)c2cccc(Cl)c2F)CC1 (stereo not drawn),-0.24
12,CCCc1cnc(Nc2cccc(C3CCN(C(=O)[C@@H]4CCCCN4)CC3)n2)s1,-21.3
13,CC(C)c1cnc(Nc2cccc(C3CCN(C(=O)C4CCCCC4)CC3)n2)s1,11
14,Cn1nccc1/C=C/C(=O)N1CCCC(c2csc(Nc3ccccn3)n2)C1 (stereo not drawn),29
15,COc1cc(NS(=O)(=O)c2ccc(NC(=O)c3ccc([N+](=O)[O-])cc3)cc2)nc(OC)n1,4.43
16,CCOCCC(=O)Nc1ccc(S(=O)(=O)Nc2ncccn2)cc1,3.97
17,CCOC(=O)c1nc[nH]c1C(=O)N1CCOC(c2cccc(Nc3ncc(C)s3)n2)C1 (stereo not drawn),-2.22
18,CC(=O)Nc1ccc(-c2csc(Nc3ccccn3)n2)cc1,15.7
19,Cc1cnc(Nc2cccc(C3CN(C(=O)C4CCCC4)CCO3)n2)s1 (stereo not drawn),-17
20,CC(=O)Nc1cccc(-c2csc(Nc3cccc(C)n3)n2)c1,5.94
21,NC(=O)CN1CCCCC1c1csc(Nc2ccccn2)n1 (stereo not drawn),8.38
22,COC(=O)C(c1cccc(Nc2ncc(C)s2)n1)C1CCN(C(=O)C2(NC(=O)OC(C)(C)C)CCCCC2)CC1 (stereo not drawn),9.03
23,Cc1cc(C)c2[nH]c3nc(SCC(=O)Nc4cccc(Cl)c4C)nnc3c2c1,-20.1
24,Cc1ccc(OCC(=O)Nc2ccc(S(=O)(=O)Nc3ncccn3)cc2)cc1C,2.12
25,O=C(CCCOc1ccccc1)Nc1ccc(S(=O)(=O)Nc2ncccn2)cc1,2.79

row,Compound,relative growth in counter assay [%]
1,CC1CCc2cc(F)ccc2N1C(=O)CSc1nnc2c(n1)[nH]c1ccccc12 (stereo not drawn),6.61
2,COc1ccc(C(=O)Nc2ccc(S(=O)(=O)Nc3nccc(C)n3)cc2)cc1,-6.7
3,CCC(Oc1ccccc1)C(=O)Nc1ccc(S(=O)(=O)Nc2nc(C)cc(C)n2)cc1 (stereo not drawn),-3.58
4,CC(=O)N1CCCC(c2csc(Nc3ccccn3)n2)C1 (stereo not drawn),0.33
5,COC1CCCC(C(=O)N2CCOC(c3cccc(Nc4ncc(C)s4)n3)C2)C1 (stereo not drawn),-9.41
6,COC(C)(C)C(=O)N1CCOC(c2cccc(Nc3ncc(C)s3)n2)C1 (stereo not drawn),-13
7,Cc1cnc(Nc2cccc(CC3CCN(C(=O)C4CCCCC4)CC3)n2)s1,-6.51
8,CNC(=O)C1(c2cccc(Nc3ncc(C)s3)n2)CCN(C(=O)C2CCCCC2)CC1,-21.2
9,O=S(=O)(Cc1ccccc1)Nc1ccc(S(=O)(=O)Nc2ncccn2)cc1,5.8
10,O=C(/C=C/c1ccccc1)N1CCCC(c2csc(Nc3ccccn3)n2)C1 (stereo not drawn),34.8
11,CCCc1cnc(Nc2cccc(C3CCN(C(=O)C(C)(C)NC(=O)COC)CC3)n2)s1,-2.68
12,CC(=O)Nc1ccc(S(=O)(=O)Nc2nc(C)cc(C)n2)cc1,-0.14
13,Cc1csc(Nc2cccc(C3CN(C(=O)Cn4nc(C)ccc4=O)CCO3)n2)n1 (stereo not drawn),-2.02
14,Cc1cnc(Nc2cccc(C3CCN(C(=O)C4C5C=CC(C5)C4C(=O)NCCO)CC3)n2)s1 (stereo not drawn),-24.7
15,Cc1cc(C)nc(NS(=O)(=O)c2ccc(NC(=O)CCl)cc2)n1,23.6
16,Cc1cnc(Nc2cccc(C3CN(C(=O)COc4cccc(F)c4)CCO3)n2)s1 (stereo not drawn),-7.34
17,Cc1cccc(OCC(=O)Nc2ccc(S(=O)(=O)Nc3nc(C)cc(C)n3)cc2)c1,-12
18,CC(=O)Nc1ccc(-c2csc(Nc3ccc(Cl)cn3)n2)cc1,-4.91
19,CC(Oc1ccccc1)C(=O)Nc1ccc(S(=O)(=O)Nc2ncccn2)cc1 (stereo not drawn),0.06
20,O=C(Nc1ccc(S(=O)(=O)Nc2ccccn2)cc1)c1ccco1,4.23
21,O=[N+]([O-])c1ccc(S(=O)(=O)Nc2ccccn2)cc1,-0.83
22,CC(C)(C)N1CC(C(=O)Nc2ccc(S(=O)(=O)Nc3ncccn3)cc2)CC1=O (stereo not drawn),4.79
23,COc1ccc(C(=O)Nc2ccc(S(=O)(=O)Nc3ncccn3)cc2)cc1OC,-2.72
24,Cc1cnc(Nc2cccc(C3CCN(C(=O)CCc4nc5ccccc5[nH]4)CC3)n2)s1,-4.59
25,CNC(=O)C(c1cccc(Nc2ncc(C)s2)n1)C1CCN(C(=O)[C@H](CC(C)C)NC(=O)OC(C)(C)C)CC1 (stereo partly drawn),8.97

row,Compound,relative growth in counter assay [%]
1,COc1ccc(Br)cc1/C=N/NS(=O)(=O)c1ccccc1,-21.2
2,COc1cccc(OC)c1C(=O)Nc1ccc(S(=O)(=O)Nc2nccc(C)n2)cc1,-1.58
3,Cc1noc(CCC(=O)N2CCOC(c3cccc(Nc4nc(C)c(C)s4)n3)C2)n1 (stereo not drawn),5.54
4,COc1cc(NS(=O)(=O)c2ccc(NCc3ccccc3O)cc2)nc(OC)n1,-0.72
5,CCCc1cnc(Nc2cccc(C3CCN(C(=O)C4CCCCN4CCCO)CC3)n2)s1 (stereo not drawn),-21.2
6,COc1cc(NS(=O)(=O)c2ccc(NC(=O)/C=C/C(=O)O)cc2)nc(OC)n1,2.31
7,CC(=O)Nc1ccc(S(=O)(=O)Nc2ccccn2)cc1,-7.51
8,Cc1ccc(Cl)cc1NC(=O)CSc1nnc2c(n1)[nH]c1ccc(F)cc12,-2.7
9,Cc1cnc(Nc2cccc(C3CN(C(=O)C(C)(C)C)CCO3)n2)s1 (stereo not drawn),-10.3
10,Cc1cnc(Nc2cccc(C3CN(C(=O)C4(c5ccccc5)CC4)CCO3)n2)s1 (stereo not drawn),-7.66
11,Cc1cc(C)nc(NS(=O)(=O)c2ccc(NC(=O)C(C)C)cc2)n1,2.66
12,CCN1CC(C(=O)N2CCC(c3cccc(Nc4ncc(C)s4)n3)CC2)CC1=O (stereo not drawn),-1.29
13,O=C(O)CCCCCNc1cccc2c1C(=O)N(C1CCC(=O)NC1=O)C2=O (stereo not drawn),1.33
14,O=C1CCCN1CCOCC(=O)N1CCOC(c2cccc(Nc3nccs3)n2)C1 (stereo not drawn),-1.14
15,Cc1nc(Nc2cccc(C3CCN(C(=O)c4n[nH]c5c4CCCC5)CC3)n2)sc1C,14
16,CCCc1cnc(Nc2cccc(C3CCN(C(=O)C4CCCCN4CCO)CC3)n2)s1 (stereo not drawn),-7.08
17,CC(C)(N)C(=O)N1CCC(c2cccc(Nc3ncc(-c4cccnc4)s3)n2)CC1,-23.8
18,CCCc1cnc(Nc2cccc(C3CCN(C(=O)[C@@H](N)C(C)O)CC3)n2)s1 (stereo partly drawn),-24.9
19,COc1cccc(CCC(=O)N2CCOC(c3cccc(Nc4ncc(C)s4)n3)C2)c1 (stereo not drawn),6.36
20,CCCC(=O)Nc1ccc(S(=O)(=O)Nc2cc(OC)nc(OC)n2)cc1,-1.4
21,Nc1ccc(C(=O)N2CCCC2c2cccc(Nc3nccs3)n2)cn1 (stereo not drawn),-0.6
22,Cn1c(SCC(=O)Nc2ccccn2)nc2ccccc21,0.85
23,O=C(C1CCCCC1)N1CCOC(c2cccc(Nc3ncc(Cc4cccc(Cl)c4)s3)n2)C1 (stereo not drawn),13.1
